# Source: PubChem BioAssay (Broad Institute)
# Hedgehog inh: blocks Sonic Hedgehog signaling. Shh-LIGHT2 Gli-luciferase reporter, 30 h. inhibition, % (no concentration beside the values). 22,000 compounds, 2.1% hits. AID 2313;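 active = mean inhibition across valid replicates above about 65%, limit read from the data; inconclusive = mean under the limit, yet half or more replicates past it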;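 also: pathway switched on by Shh-conditioned medium diluted 1 in 25 in low serum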
# MITF inh: MITF inhibition. inhibition, % (test concentration not listed). 37,000 compounds, 0.28% hits. AID 2240. TRPM1 promoter luciferase, luminescence, 24 h; in the data active = inhibition above about 85%; inconclusive = no clear call, values can overlap the other calls; inactive = below about 68%;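 also: human melanocyte line stably carrying TRPM1 promoter luciferase reporter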
# NOMO-1 viab: STK33 inhibitor candidate reducing NOMO-1 cell viability; NOMO-1 AML viability, CellTiter-Glo luminescence, 72 h; 37,000 compounds, 7.5% hits; inhibition, % (concentration not given with the values); in the data active = inhibition above about 80%; inconclusive = no clear call, values can overlap the other calls
# PD-1 reverse act: activators reversing PD-1 mediated T-cell inhibition; 29,000 tested, under 10 active; AID 2316; primary human CD4 T cells, PD-L1 beads, CellTiter-Glo 96 h; activation, % (no concentration beside the values); call rule not given here;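 also: 0% = median vehicle wells and 100% = positive control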
# An asterisk follows results filed as active; ? = inconclusive; . = no result given. The list is not random: actives were taken first. Their share in the collection is about 8.1%.
SMILES,Hedgehog inh,MITF inh,NOMO-1 viab,PD-1 reverse act
O=C(c1ccccc1)N1CN(C2CCCCC2)Cc2c1sc1c2CCCC1,-34,9,116*,0
Cc1ccc(C(=O)/C=C2/NCCNC2=O)cc1,.,39,15,0
C[C@@H]1CN([C@H](C)CO)C(=O)c2cccc(NC(=O)Nc3ccc4c(c3)OCO4)c2O[C@H]1CN(C)Cc1ccc2c(c1)OCO2,-21,-21,101*,.
Cc1c(NC(=O)COc2ccc(Br)cc2)cccc1-c1nc2ccccc2s1,.,53,11,1
C[C@@H]1CN([C@H](C)CO)C(=O)c2cc(NS(=O)(=O)c3ccccc3)ccc2O[C@@H]1CN(C)Cc1ccc(C(=O)Nc2ccccc2N)cc1,.,20,109*,-1
COc1cccc(Nc2nc(C3(C)CC4(CC(C)OC4=O)C(=O)O3)cs2)c1 (centres undefined),.,29,7,0
CCN(C)CC12CC3CC(CC(C3)C1)C2,.,19,3,1
C[C@@H]1CCCCO[C@@H](CN(C)CC2CCCCC2)[C@@H](C)CN([C@H](C)CO)C(=O)c2cc(NC(=O)c3ccccc3)ccc2O1,.,27,117*,0
O=c1cc(-c2ccccc2)oc2c(O)c(O)ccc12,-1,-35,101*,.
C=C1C(=O)O[C@H]2C1CCC(=C)[C@@H]1C[C@H](OC(=O)C=C(C)C)C(=C)[C@@H]12 (some centres undefined),7,12,96*,-5
C[C@@H]1CN([C@H](C)CO)C(=O)c2cccc(NC(=O)Nc3ccc4c(c3)OCO4)c2O[C@@H]1CN(C)Cc1ccc(C(=O)Nc2ccccc2N)cc1,.,-3,140*,-1
C[C@@H]1CN([C@@H](C)CO)C(=O)Cc2cc(NC(=O)CCCCCC(=O)Nc3ccccc3N)ccc2O[C@@H]1CN(C)Cc1ccc(Oc2ccccc2)cc1,.,21,140*,-1
O=C(CC1(O)C(=O)N(Cc2ccccc2)c2ccc(Br)cc21)c1ccc2c(c1)OCCO2 (centres undefined),.,5,5,1
CCOC(=O)c1cnn(C(=O)Cc2cccc(OC)c2)c1N,-19,-23,23,0
C[C@@H]1CN([C@H](C)CO)C(=O)Cc2cc(NC(=O)CCCCCC(=O)Nc3ccccc3N)ccc2O[C@@H]1CN(C)Cc1ccc(C(F)(F)F)cc1,.,-9,141*,-1
CC(C)(C)C1CCc2c(sc3nc(-c4cccs4)oc(=O)c23)C1 (centres undefined),-12,-11,108*,-1
COc1cc([C@H]2OC[C@H]3[C@@H]2CO[C@H]3c2cc(OC)c(OC)c(OC)c2)cc(OC)c1OC,16,.,.,.
CC(C)(C)C(=O)Nc1c(Cl)sc2nccc(=O)n12,.,-7,-12,-1
C[C@H](CO)N1C[C@H](C)[C@H](CN(C)Cc2ccc(C(=O)Nc3ccccc3N)cc2)Oc2c(NS(=O)(=O)c3ccccc3)cccc2C1=O,.,29,139*,0
C=CC(C)(O)C(O)CC1C(=C)CCC2C(C)(C(=O)O)CCCC12C (centres undefined),-7,16,-1,2
Nc1nc(Cl)nc2c1ncn2C1OC(CO)[C@H](O)[C@H]1F (some centres undefined),19,29,97*,-20
O=C1c2ccc(-c3ncc(-c4ccccc4)o3)cc2C(=O)N1c1ncn[nH]1,.,8,-6,0
CC(C#N)(Nc1ccccc1)c1ccc(F)cc1 (centres undefined),-20,10,27,0
O=C(CC1(O)C(=O)N(CCc2ccccc2)c2ccc(Cl)cc21)c1ccco1 (centres undefined),.,7,38,.
CC1(C)Cc2ccccc2C(Nc2nc(-c3ccccc3)cs2)=N1,-75,-18,21,1
SMILES,Hedgehog inh,MITF inh,NOMO-1 viab,PD-1 reverse act
Cc1ccc(S(=O)(=O)Nc2ccc3c(c2)CC(=O)N([C@@H](C)CO)C[C@H](C)[C@@H](CN(C)CC2CCCCC2)O3)cc1,9,15,?,-2
C[C@H](CO)N1C[C@H](C)[C@H](CN(C)Cc2ccc(Cl)c(Cl)c2)Oc2c(NC(=O)Nc3cccc4ccccc34)cccc2C1=O,-12,46,107*,-5
Cc1ccc(S(=O)(=O)N(C)C[C@H]2Oc3ccc(NC(=O)Nc4ccc(C(F)(F)F)cc4)cc3C(=O)N([C@@H](C)CO)C[C@H]2C)cc1,46,100*,119*,-2
Cc1ccc(Cl)cc1NC(=O)CSc1nnc(-c2cccs2)n1C,.,-10,-1,0
CC(C)c1ccc2c(c1)CCC1[C@](C)(C(=O)O)CCC[C@]21C (some centres undefined),-20,-22,19,0
COc1ccc(CN(C)C[C@H]2Oc3ccc(NC(=O)CCCCCC(=O)Nc4ccccc4N)cc3CC(=O)N([C@@H](C)CO)C[C@H]2C)cc1,.,7,75,1
COc1cccc([C@H]2C(C#N)=C(N)C(C#N)(C#N)C3=CCC(C)C[C@@H]32)c1 (some centres undefined),-3,50,127*,-3
CC1CC(=O)C2=C(C1)C(Cl)C(O)C1(O)C2C(=O)c2cccc(O)c2C1O (centres undefined),10,34,101*,0
N#Cc1c(NC(=O)CSc2nc3c(c(C(F)(F)F)n2)CCCC3)sc2c1CCCC2,.,-1,5,2
C[C@@H]1CN([C@H](C)CO)C(=O)c2cccc(NC(=O)C3CCOCC3)c2O[C@@H]1CN(C)Cc1ccc(C(=O)Nc2ccccc2N)cc1,.,2,107*,1
C[C@H]1CN([C@@H](C)CO)C(=O)Cc2cc(NS(=O)(=O)c3ccc(Cl)cc3)ccc2O[C@H]1CN(C)CC1CC1,.,-7,9,1
Cc1ccc(S(=O)(=O)N2CCC(=O)c3ccccc32)cc1,-11,32,110*,-2
N#C/C(=C\c1ccncc1)c1ccc(NC(N)=O)cc1,-12,-66,20,0
C#C[C@]1(O)CCC2C3CCc4cc(O)ccc4C3CC[C@@]21C (some centres undefined),-27,18,107*,.
C[C@@H]1CN([C@H](C)CO)C(=O)Cc2cc(NC(=O)NC3CCCCC3)ccc2O[C@@H]1CN(C)Cc1ccc(Cl)c(Cl)c1,13,27,114*,-9
C=CC(C)(O)CC(/C=C(\C)CC(/C=C(\C)CCC=C(C)C)OC(C)=O)OC(C)=O (centres undefined),-5,1,98*,-1
Cc1cc(C(=O)CSc2ncnc3sc4c(c23)CCCC4)c(C)n1Cc1ccco1,?,-3,30,0
Cc1ccc(N(CC(O)Cn2c3ccccc3c3ccccc32)S(C)(=O)=O)c(C)c1 (centres undefined),.,4,90*,0
CC(Oc1ccc(C(C)(C)C)cc1)c1nc(-c2cccnc2)no1 (centres undefined),.,63,81*,-6
Cc1ccc(S(=O)(=O)Nc2ccc3c(c2)C(=O)N([C@H](C)CO)C[C@H](C)[C@@H](CN(C)Cc2ccc(-c4ccccc4)cc2)O3)cc1,.,-1,53,-1
C[C@]12CC[C@@H]3c4ccc(O)cc4CC[C@H]3[C@@H]1C[C@@H](O)[C@@H]2O,47,-4,-4,.
COc1cc(NC(=O)Cc2ccc(F)cc2)cc(S(=O)(=O)c2ccc(Cl)cc2)c1,24,58,75,0
